{"source": "PubChem BioAssay", "note": "“And” between values parts separate entries of the source, which are not always exact repeats. Identical values can stand only once."}
{"test": "viability loss with induced miR-34 in A549 – imaging, A549 dox-inducible miR-34, nuclei and caspase counts, primary screen (AID 1347080); note: test concentration not given here", "conditions": "A549 miR-34 inducible, Hoechst nuclei count, 48 h; measured here: total cells with miR-34 induction; stronger effect = lower value"}
{"compound": "CN1CCC(=C2c3ccccc3Sc3ccccc32)CC1", "cell count": 7410}
{"compound": "Cc1ccsc1/C=C/C1=NCCCN1C", "cell count": "8120 and 10200"}
{"compound": "Cc1ccccc1OCC(O)CO", "note": "(stereo not drawn)", "cell count": "8610 and 11300"}
{"compound": "O=c1ccc2ccccc2o1", "cell count": "7780 and 10900"}
{"compound": "CC(=O)OC/C=C(C)/C=C/C=C(C)/C=C/C1=C(C)CCCC1(C)C", "cell count": 10300}
{"compound": "CCn1cc(C(=O)O)c(=O)c2cnc(N3CCCC3)nc21", "cell count": 8260}
{"compound": "Cc1c(NC(C)C)c(=O)n(-c2ccccc2)n1C", "cell count": 8020}
{"compound": "NS(=O)(=O)c1cc2c(cc1Cl)NC(CSCc1ccccc1)=NS2(=O)=O", "cell count": "8870 and 9840"}
{"compound": "Cc1ccc(C(=O)c2ccc(CC(=O)O)n2C)cc1", "cell count": "9430 and 10400 and 9670"}
{"compound": "CCOc1ccc(NC(C)=O)cc1", "cell count": "9560 and 7800 and 11500"}
{"compound": "OC(CCN1CCCCC1)(c1ccccc1)c1ccccc1", "cell count": 9230}
{"compound": "O=C(O)c1ccccc1C(=O)Nc1ccc(S(=O)(=O)Nc2nccs2)cc1", "cell count": "8730 and 11300"}
{"compound": "CCCCCCCCNC(C)C(O)c1ccc(SC(C)C)cc1", "note": "(stereo not drawn)", "cell count": "4220 and 5020"}
{"compound": "CN(C)CCOC(=O)C(c1ccccc1)C1(O)CCCC1", "note": "(stereo not drawn)", "cell count": "9700 and 10300"}
{"compound": "COc1ccc(C(=O)c2ccccc2O)c(O)c1", "cell count": "8680 and 11300"}
{"compound": "CN1CCC(OC(c2ccccc2)c2ccccc2)CC1", "cell count": "8640 and 11300"}
{"compound": "Cc1cc(-c2ccccc2)nnc1NCCN1CCOCC1", "cell count": "8700 and 11800"}
{"compound": "CCN(CC)CCOC(=O)C(c1ccccc1)C1CCCCC1", "note": "(stereo not drawn)", "cell count": 8670}
{"compound": "CCC(=O)c1c(O)cc(O)cc1O", "cell count": 7860}
{"compound": "NC(=O)NC1NC(=O)NC1=O", "note": "(stereo not drawn)", "cell count": "8140 and 12000"}
{"compound": "CC1CCc2cc(F)cc3c(=O)c(C(=O)O)cn1c23", "note": "(stereo not drawn)", "cell count": "8860 and 8230 and 11600"}
{"compound": "CCCCN(CCCC)CCCOC(=O)c1ccc(N)cc1", "cell count": "8920 and 11400"}
{"compound": "Cn1c([N+](=O)[O-])cnc1COC(N)=O", "cell count": "9230 and 8250 and 11400"}
{"compound": "C[N+]12CCC(CC1)C(OC(=O)C(O)(c1ccccc1)c1ccccc1)C2", "note": "(stereo not drawn)", "cell count": "8530 and 9960"}
{"compound": "O=C1c2c(O)cccc2Cc2cccc(O)c21", "cell count": 11600}
{"compound": "CCN(CC)CCNc1ccc(CO)c2sc3ccccc3c(=O)c12", "cell count": "3110 and 3390"}
{"compound": "O=C(O)CCC(=O)c1ccc(-c2ccccc2)cc1", "cell count": "8550 and 11300 and 9420"}
{"compound": "COc1cccc(OC)c1C(=O)N[C@@H]1C(=O)N2[C@@H]1SC(C)(C)[C@@H]2C(=O)O", "cell count": 11700}
{"compound": "O=C(O)CCNC(=O)c1ccccc1", "cell count": 8280}
{"compound": "CCN1CCCC(OC(=O)C(c2ccccc2)c2ccccc2)C1", "note": "(stereo not drawn)", "cell count": "9410 and 10800"}
{"compound": "CCCCC(CC)CN1CN(CC(CC)CCCC)CC(C)(N)C1", "note": "(stereo not drawn)", "cell count": 8130}
{"compound": "CCN(CCCc1ccccc1)CCCc1ccccc1", "cell count": "9190 and 7300 and 10700"}
{"compound": "CC1(C)OC(=O)NC1=O", "cell count": "8730 and 10500"}
{"compound": "Nc1ccc(S(=O)(=O)NC(=O)c2ccccc2)cc1", "cell count": "7780 and 10600"}
{"compound": "CCCCOc1ccc(C(=O)CCN2CCCCC2)cc1", "cell count": "8270 and 5950 and 11300"}
{"compound": "COc1cc(NS(=O)(=O)c2ccc(N)cc2)ncn1", "cell count": "9390 and 12000"}
{"compound": "NC(N)=NS(=O)(=O)c1ccc(N)cc1", "cell count": "7720 and 8610 and 11300"}
{"compound": "Cc1cc(CC(=O)O)n(C)c1C(=O)c1ccc(Cl)cc1", "cell count": "9260 and 11200"}
{"compound": "C[C@H](N)[C@H](O)c1cccc(O)c1", "cell count": "9120 and 10800"}
{"test": "viability loss with induced miR-34 in A549 – imaging, A549 dox-inducible miR-34, nuclei and caspase counts, primary screen (AID 1347080); note: test concentration not given here", "conditions": "A549 miR-34 inducible, Hoechst nuclei count, 48 h; measured here: total cells without miR-34 induction"}
{"compound": "CN1CCC(=C2c3ccccc3Sc3ccccc32)CC1", "cell count": 8480}
{"compound": "Cc1ccsc1/C=C/C1=NCCCN1C", "cell count": "9110 and 12800"}
{"compound": "Cc1ccccc1OCC(O)CO", "note": "(stereo not drawn)", "cell count": "9470 and 12300"}
{"compound": "O=c1ccc2ccccc2o1", "cell count": "8550 and 12300"}
{"compound": "CC(=O)OC/C=C(C)/C=C/C=C(C)/C=C/C1=C(C)CCCC1(C)C", "cell count": 11500}
{"compound": "CCn1cc(C(=O)O)c(=O)c2cnc(N3CCCC3)nc21", "cell count": 8920}
{"compound": "Cc1c(NC(C)C)c(=O)n(-c2ccccc2)n1C", "cell count": 9170}
{"compound": "NS(=O)(=O)c1cc2c(cc1Cl)NC(CSCc1ccccc1)=NS2(=O)=O", "cell count": "10400 and 12800"}
{"compound": "Cc1ccc(C(=O)c2ccc(CC(=O)O)n2C)cc1", "cell count": "10300 and 12300 and 10500"}
{"compound": "CCOc1ccc(NC(C)=O)cc1", "cell count": "10800 and 8520 and 12600"}
{"compound": "OC(CCN1CCCCC1)(c1ccccc1)c1ccccc1", "cell count": 9810}
{"compound": "O=C(O)c1ccccc1C(=O)Nc1ccc(S(=O)(=O)Nc2nccs2)cc1", "cell count": "9550 and 12600"}
{"compound": "CCCCCCCCNC(C)C(O)c1ccc(SC(C)C)cc1", "note": "(stereo not drawn)", "cell count": "4270 and 6060"}
{"compound": "CN(C)CCOC(=O)C(c1ccccc1)C1(O)CCCC1", "note": "(stereo not drawn)", "cell count": "10000 and 11500"}
{"compound": "COc1ccc(C(=O)c2ccccc2O)c(O)c1", "cell count": "10200 and 13700"}
{"compound": "CN1CCC(OC(c2ccccc2)c2ccccc2)CC1", "cell count": "10200 and 13000"}
{"compound": "Cc1cc(-c2ccccc2)nnc1NCCN1CCOCC1", "cell count": "9870 and 13300"}
{"compound": "CCN(CC)CCOC(=O)C(c1ccccc1)C1CCCCC1", "note": "(stereo not drawn)", "cell count": 9680}
{"compound": "CCC(=O)c1c(O)cc(O)cc1O", "cell count": 8770}
{"compound": "NC(=O)NC1NC(=O)NC1=O", "note": "(stereo not drawn)", "cell count": "8570 and 13800"}
{"compound": "CC1CCc2cc(F)cc3c(=O)c(C(=O)O)cn1c23", "note": "(stereo not drawn)", "cell count": "9730 and 9310 and 13600"}
{"compound": "CCCCN(CCCC)CCCOC(=O)c1ccc(N)cc1", "cell count": "10300 and 12800"}
{"compound": "Cn1c([N+](=O)[O-])cnc1COC(N)=O", "cell count": "9730 and 8270 and 12400"}
{"compound": "C[N+]12CCC(CC1)C(OC(=O)C(O)(c1ccccc1)c1ccccc1)C2", "note": "(stereo not drawn)", "cell count": "10100 and 11600"}
{"compound": "O=C1c2c(O)cccc2Cc2cccc(O)c21", "cell count": 13000}
{"compound": "CCN(CC)CCNc1ccc(CO)c2sc3ccccc3c(=O)c12", "cell count": "3340 and 3880"}
{"compound": "O=C(O)CCC(=O)c1ccc(-c2ccccc2)cc1", "cell count": "9620 and 12400 and 11000"}
{"compound": "COc1cccc(OC)c1C(=O)N[C@@H]1C(=O)N2[C@@H]1SC(C)(C)[C@@H]2C(=O)O", "cell count": 12400}
{"compound": "O=C(O)CCNC(=O)c1ccccc1", "cell count": 9200}
{"compound": "CCN1CCCC(OC(=O)C(c2ccccc2)c2ccccc2)C1", "note": "(stereo not drawn)", "cell count": "9550 and 11900"}
{"compound": "CCCCC(CC)CN1CN(CC(CC)CCCC)CC(C)(N)C1", "note": "(stereo not drawn)", "cell count": 9710}
{"compound": "CCN(CCCc1ccccc1)CCCc1ccccc1", "cell count": "9640 and 7840 and 11900"}
{"compound": "CC1(C)OC(=O)NC1=O", "cell count": "10200 and 12700"}
{"compound": "Nc1ccc(S(=O)(=O)NC(=O)c2ccccc2)cc1", "cell count": "9660 and 11500"}
{"compound": "CCCCOc1ccc(C(=O)CCN2CCCCC2)cc1", "cell count": "9520 and 6630 and 12500"}
{"compound": "COc1cc(NS(=O)(=O)c2ccc(N)cc2)ncn1", "cell count": "10400 and 13300"}
{"compound": "NC(N)=NS(=O)(=O)c1ccc(N)cc1", "cell count": "8670 and 9630 and 12200"}
{"compound": "Cc1cc(CC(=O)O)n(C)c1C(=O)c1ccc(Cl)cc1", "cell count": "10000 and 12600"}
{"compound": "C[C@H](N)[C@H](O)c1cccc(O)c1", "cell count": "9740 and 13000"}
